Experimental data from PubChem BioAssay (NCI).
Compounds without any hit were thinned out: in the full panel of roughly 83,000, 20% have a hit.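 Interpretation: 100, growth as untreated; towards 0, rising growth inhibition; 0, no net growth; 0 to -100, cell death. Compounds scoring below 10 were considered active.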 The source made the active and inactive calls.

Test system: HCT-15 colon
Assay: NCI-60 one-dose screen, 48 h (100 = growth as untreated, 0 = no growth, -100 = all killed)
Details: 10 µM unless noted
Protocol: Growth inhibition of the HCT-15 human tumor cell line is measured as a screen for anti-cancer activity. Cells are grown in 96 well plates and exposed to the test compound for 48 hours. Compounds are tested at a single concentration, which is 10^-5 M for most compounds. The reported endpoint is percent growth (GI% or GIPRCNT), where numbers from 0 - 100% represent growth inhibition, and numbers from -100% - 0 represent cell death. For example, a value of 40 represents 60% growth inhibition. A value of 0 means no net growth occurred over the course of the experiment. A value of -40 indicates 40% of cells at the beginning of the experiment died by the end of the experiment. A value of -100 means all cells are dead at the end of the experiment.
NCI-60 Human Tumor Cell Lines Screen was performed using the standard one-dose NCI protocol, which is described in more detail at https://dtp.cancer.gov/discovery_development/nci-60/default.htm.
Compounds with GIPRCNT values below 10 were considered active. Activity score was based on GIPRCNT using the following formula: […]
Score is 0 for GIPRCNT values of 100 or above, 50 for GIPRCNT values of 0, and 100 for GIPRCNT values of -100.

| Structure (SMILES) | growth |
| --- | --- |
| Nc1c(C(=O)O)cc(Cl)cc1[N+](=O)[O-] | 104% (inactive) |
| CCN(CC)CCCC(C)Nc1ccc2cc(OC)ccc2n1 (stereo not given) | 103% (inactive) |
| Cc1ccc(-c2cc(C(=O)N3N=C(c4ccc(N)cc4)CC3c3ccc(Cl)cc3)c3ccccc3n2)cc1 (stereo not given) | 30.2% (inactive) |
| COc1cc2nc(Nc3cccc(F)c3)nc(Nc3cc(C)[nH]n3)c2cc1OC | -78.6% [20 µM] (active) |
| C/C(=N\Nc1nc(C)cs1)c1cc2ccccc2o1 | 98.8% (inactive) |
| O=C(CSc1nc2ccc([N+](=O)[O-])cc2[nH]1)Nc1cccc([N+](=O)[O-])c1 | 54.4% (inactive) |
| N#Cc1c(N2CCOCC2)nc(=S)[nH]c1-c1ccccc1 | 86.6% (inactive) |
| C/C(=N\O)C(=O)NCCCCCC(=O)Nc1ccccc1 | 101% (inactive) |
| Nc1c(C(=O)Nc2ccncc2)sc2nc3c(cc12)CCCCC3 | 64% (inactive) |
| CC1=CCC[C@@H]2C1(C)CC[C@H](C)[C@@]2(C)CC1=CC(=O)C(SC(C)(C)C)=CC1=O (stereo not given in full) | 86.4% (inactive) |
| C=CC(=O)N1CCN(c2ccc3cccc(NC(=O)c4cnc(C)cn4)c3n2)CC1 | 21.3% (inactive) |
| CCc1ccc(CCC(=O)Nc2ncc(Cc3ccc(Cl)cc3)s2)o1 | 21.9% (inactive) |
| CCOC(=O)Cn1c(=O)c2c3ccccc3n(C)c2n2nnc(-c3ccccc3)c12 | 114% (inactive) |
| CCn1cc(C(=O)N/N=C/c2ccc(Br)cc2)c(=O)c2cc(F)c(N3CCNC(C)C3)c(F)c21 (stereo not given) | -18.9% (active) |
| O=C(O)c1cn(C2CC2)c2cc(N3CCN(C(=O)N/N=C/c4ccccc4)CC3)c(F)cc2c1=O | 98.4% (inactive) |
| CCOC(=O)c1c(-c2ccccc2)n2c(=O)cc(C)c3c(O)c(O)cc1c32 | 28.8% (inactive) |
| CN1CCN(CCCOc2ccc3ncnc(Nc4ccc(Oc5cccc(F)c5)c(Cl)c4)c3c2)CC1 | -3.99% (active) |
| CN(C)Cc1ccc(C(=O)Nc2ccc3ncnc(Nc4ccc(Oc5cccc(F)c5)c(Cl)c4)c3c2)cc1 | -45.3% (active) |
| Nc1nc(C(=O)N/N=C/c2ccc(N3CCOCC3)cc2)nn1-c1ccc(S(N)(=O)=O)cc1 | 108% (inactive) |
| CC(C)c1ccc(-n2c(=S)[nH]c3sc4c(c3c2=O)CCC(=O)C4)cc1 | 45.9% (inactive) |

| Structure (SMILES) | growth |
| --- | --- |
| COc1ccc2c(c1)c(-c1ccc(-c3cn(C)c4ccc(OC)cc34)[nH]1)cn2C | 4.19% (active) |
| Cn1c(=O)c2c(c3ccccc31)OC(N)=C(C#N)C21C(=O)c2ccccc2C1=O | 96.1% (inactive) |
| CCN(CC)CCOc1ccc(Nc2ncc3cc(-c4ccc(O)cc4)c(=O)n(C)c3n2)cc1 | 19.7% (inactive) |
| O=C(/C=C/c1ccc(Br)cc1)c1ccc(-n2cc(CN3CCN(c4cc5c(cc4F)c(=O)c(C(=O)O)cn5C4CC4)CC3)nn2)cc1 | 95% (inactive) |
| NC(=O)OCCn1cc(-c2nc(-c3c[nH]c4ncccc34)cs2)c2ccccc21 | 28% (inactive) |
| O=C1C(Cl)=C(NCCN2CCOCC2)C(=O)c2ncccc21 | -38% (active) |
| Cc1c2ccccc2nc2c1ccc1cccnc12 | 81.4% (inactive) |
| CCOC(=O)Nc1nc2ccc(SCC(C)C)cc2s1 | 25.5% (inactive) |
| Cn1cc(C(=O)c2nc(-c3c[nH]c4ccc(Br)cc34)no2)c2cc(Br)ccc21 | 56.1% (inactive) |
| O=C1CCC(C(=O)NN(c2ccccc2)c2ccccc2)N1 (stereo not given) | 103% (inactive) |
| O=C(CCCCNC(=O)c1cc(=O)c(O)co1)Nc1ccccc1 | 49% (inactive) |
| Nc1n[nH]c2ccc([C@@H]3Nc4cc5[nH]ncc5cc4[C@H]4C5CCC(C5)[C@@H]34)cc12 (stereo not given in full) | 13.7% (inactive) |
| NC(=S)N/N=C/c1cn(-c2ccccc2)nc1-c1cc2ccccc2oc1=O | 28.2% (inactive) |
| COc1cccc(C(=O)OCC(O)C(=O)NC23CC4CC(CC(C4)C2)C3)c1 (stereo not given) | 96.9% (inactive) |
| COc1cc2cc(Oc3ccc(NC(=O)Nc4ccccc4)cc3)c(C)nc2cc1OCCN1CCCCC1 | 14.3% (inactive) |
| CCOC(=O)c1n[nH]n2c1nc(=O)c1cnn(C)c12 | 105% (inactive) |
| N=c1sc(Cc2cc(Cl)ccc2Cl)cn1CC(=O)c1ccccc1 | 23.5% (inactive) |
| N=C(N)c1ccc(-c2ccc(-c3ccc(Cl)cc3)o2)o1 | -78.1% (active) |
| COc1ccc(-c2nnc(SCC(=O)Nc3ccc(/C(C)=N\O)cc3)n2-c2ccccc2)cc1OC | 98.6% (inactive) |
| COc1cccc(NC(=O)c2cccc(C3CCc4c(cc(OC)c(OC)c4OC)O3)c2)c1 (stereo not given) | 63.2% (inactive) |
